Source: PubChem BioAssay
Sampled rows, rich in hits. Any-hit rate of the full collection: about 1.4%.
PV pol inh: inhibitors of poliovirus RNA polymerase binding and polymerization | poliovirus polymerase elongation, fluorescence polarization; stronger effect = lower value | % elongation, % (compound at 16.7 µg/mL) | 150,000 compounds, 0.66% hits; in the data active means % elongation below about 90%
Target sequence (P03300 1749-2209 limits assumed): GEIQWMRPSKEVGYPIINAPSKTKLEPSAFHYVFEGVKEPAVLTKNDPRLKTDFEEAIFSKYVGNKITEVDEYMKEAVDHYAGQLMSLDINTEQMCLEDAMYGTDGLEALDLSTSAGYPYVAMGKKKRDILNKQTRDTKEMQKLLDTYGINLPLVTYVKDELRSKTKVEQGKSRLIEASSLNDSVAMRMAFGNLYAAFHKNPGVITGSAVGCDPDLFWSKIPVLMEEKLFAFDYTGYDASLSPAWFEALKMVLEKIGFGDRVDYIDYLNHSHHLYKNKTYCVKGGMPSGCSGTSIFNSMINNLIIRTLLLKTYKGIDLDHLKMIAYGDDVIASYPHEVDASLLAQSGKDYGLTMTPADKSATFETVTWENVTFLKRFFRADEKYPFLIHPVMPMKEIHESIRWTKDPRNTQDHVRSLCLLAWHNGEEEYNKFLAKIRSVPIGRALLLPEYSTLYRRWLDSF
MenB inh: inhibitors of Mycobacterium tuberculosis MenB enzyme | P9WNP5 | 100,000 compounds, 0.43% hits | inhibition, % (test concentration not listed) | MenB enzyme assay, absorbance read-out; in the data active means inhibition above about 21%, passing the limit was not always enough
Mtb MbtI inh: blocks the Mycobacterium tuberculosis siderophore enzyme MbtI. 100,000 compounds, 0.89% hits. purified MbtI enzyme, fluorescence intensity read-out. AID 493033. P9WFX0. inhibition, % (test concentration not listed); in the data active means inhibition mostly above about 56%, no sharp cut-off; inactive means mostly below about 77%
AID504770: growth inhibitors of E. coli YBA685 in a screen for V. cholerae RctB (chromosome II replication) inhibitors. 130,000 compounds, 0.27% hits. E. coli YBA685 rctB-dependent plasmid, OD600 growth, 3 h; stronger effect = lower value. z-score (no concentration beside the values); in the data active means z-score below about -2, passing the limit was not always enough
* marks the source's active call; other numbers are inactive results; / = no result shown.

SMILES | PV pol inh | MenB inh | Mtb MbtI inh | AID504770
Nc1ccc(Oc2ccccc2)cc1 | 102 | -39 | 0 | 0.6
CN(C)C(=O)CN1CCNCC1 | 107 | -16 | 94 | 2
N#CC(C#N)=NNc1ccc(SC(F)F)cc1 | 95 | -259 | 18 | -3.4*
Cc1ccc(C)n1-c1ncc(Br)cn1 | / | / | / | 0.45
C/C(C/C(C)=C1/SC(=S)NC1=O)=C1\SC(=S)NC1=O | 102 | -54 | 81* | -0.35
O=c1oc2c3c(ccc2c2ccccc12)OCN(Cc1ccc(Cl)cc1)C3 | 88* | / | / | /
CCn1c(-c2nonc2NC(C)=O)n[nH]c1=S | 102 | -6 | 65* | 0.7
COC(=O)c1c(NC(=O)/C(C#N)=C/c2ccco2)sc(C)c1C | 95 | -12 | 82* | 0.3
C=CCN1C(=O)C2C(C(=O)NCc3ccccc3)C3C=CC2(O3)C1C(=O)NC(C)(C)C (stereo not drawn) | 105 | -49 | -3 | 1
NS(=O)(=O)c1ccc(NC(=O)CS)cc1 | 99 | -94 | 76* | -1.5
CCN(CC)Cn1c(=O)sc2ccccc21 | 103 | -35 | 27 | -0.5
O=C1c2ccccc2C(=O)c2c1oc1c3c(ccc21)OCN(CC1CCCO1)C3 (stereo not drawn) | 88* | -27 | 1 | 0.3
CC1COc2c(N3CCN(C)CC3)c(F)cc3c(=O)c(C(=O)O)cn1c23 (stereo not drawn) | 104 | -11 | -25 | -5.2*
COC(=O)c1c(NC(=O)Cc2cccs2)sc2c1CCCC2 | 103 | 39* | 12 | 1.4
O=c1[nH]c2ccccc2c(O)c1-c1nc2ccccc2c(=O)[nH]1 | 104 | 43* | -255 | 1.5
O=C(Nc1ccccc1)C(=S)NCc1ccco1 | 102 | -21 | 3 | 0.8
CCCn1c(=O)c2ccccc2n2c(=S)[nH]nc12 | 101 | -30 | 75* | 2.5
O=C(NN1C(=O)c2ccccc2C1=O)c1ccccc1 | 100 | 8 | / | -0.6
CCn1c(Oc2ccc(F)cc2F)nc2c1c(=O)n(C)c(=O)n2C | 107 | / | / | /
COc1cccc(OC)c1C(=O)ON=C1C=CC(=O)C=C1 | 103 | -24 | 83* | -1.3
Cc1ccc(-c2cc(C(F)(F)F)n3nc(C(=O)Nc4ccc(Cl)cc4Cl)cc3n2)cc1 | 102 | / | / | /
CCOC(=O)c1c(-c2ccc(C)o2)csc1NC(=S)NC(=O)N(C)C | 99 | -65 | 85* | 0.45
O=C(/C=C/Sc1ccc(Cl)cc1)c1ccccc1 | 101 | -8 | -10 | 0.4
CCOC(=O)c1c(-c2cccs2)csc1NC(=O)COC(=O)c1cc2c(s1)CCC2 | 102 | -10 | -41 | 1
COC(=O)c1sc(=S)n(-c2cccc(Cl)c2)c1N | 95 | -24 | 94* | -0.85
SMILES | PV pol inh | MenB inh | Mtb MbtI inh | AID504770
COC(=O)C1=NNC2(c3ccc(C)cc3)C(=O)N(c3ccc(C)cc3)C(=O)C12 (stereo not drawn) | 102 | 36* | -12 | 1.5
C=CCN1CCN(Cc2nnnn2Cc2ccc(OC)cc2)CC1 | 103 | 42* | 1 | 0.85
O=C(COC(=O)c1ccccc1Cl)c1ccc(Cl)cc1 | 105 | 2 | -8 | -0.45
COc1ccc(OC)c(NC(=O)C(CC(=O)O)Cc2ccc(C)cc2)c1 (stereo not drawn) | 99 | -7 | -9 | 0.3
CCc1ccc(C(=O)c2cn(CC(=O)Nc3ccc(OC)c(Cl)c3)c3nc(C)ccc3c2=O)cc1 | 111 | / | / | /
CC(=O)N1CCCCC1c1cccnc1.O=[N+]([O-])O.[Ag] (stereo not drawn) | 60* | -36 | / | -5.5*
CCN(CC)CCOC(=O)C(c1ccccc1)C1CCCCC1 (stereo not drawn) | 101 | -7 | -3 | 1
Cc1ccc(C(=O)C(C)OC(=O)C2=COCCO2)cc1C (stereo not drawn) | 90* | 1 | 1 | 0.3
CCCc1nc2ccccc2n2c(-c3cccc(C)c3)c3c(=O)n(C)c(=O)n(C)c3c12 | 105 | / | / | /
COC(=O)c1ccc(C(=O)OC)cc1 | 105 | -14 | / | 0.3
O/N=C1/C2CC3C1C14CC(C2/C1=N\O)C34 (stereo not drawn) | 101 | -8 | 2 | 2.2
CC(C)Nc1nn(CN2CCN(C(=O)c3ccccc3)CC2)c(=S)s1 | 91 | -3 | 77* | -0.5
CNC(=O)c1sc(=S)n(-c2ccccc2)c1N | 100 | -14 | 66* | 1
CCOc1ccc(C2=C(C(=O)CC)Sc3nncn3N2C(=O)CC)cc1 | 82* | / | / | /
O=C(c1ccccc1)N1CCC(O)(c2cccnc2)CC1 | 101 | -19 | 0 | -0.2
O=C1NN(c2ccccc2)C(=O)/C1=C/c1ccc(Br)cc1 | 98 | 79* | / | -0.3
O=C(Sc1ccc(Cl)cc1)c1ccno1 | 96 | -5 | 65* | -0.55
